Results filed as inconclusive are left out. A call without a number means that no potency is given here. A structure can be active in one record and inactive in another. Activity calls are given as the source filed them. Unless noted, calls follow the shape of the dose curve; as a rule, active = well fitted curve in the direction sought with a large enough effect in the repeat runs; inconclusive = weak or mixed curves; inactive = no such curve, though single readings can be large; an effect the other way counts as inactive or inconclusive.
Legend:
[1] = qHTS assay to identify small molecule agonists of the peroxisome proliferator-activated receptor delta (PPARd) signaling pathway - cell viability counter screen (AID 743211); also: nearly all actives have a fitted effect of over 55% in size
Summary of the method: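 Multiplexed format: after the 2 h room-temperature LiveBLAzer B/G FRET step, CellTiter-Glo was added to the same wells. Luminescence after 30 min gave cell viability; compound exposure was 17 h at 37C.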

[2] = molecular target: Peroxisome proliferator-activated receptor delta (Homo sapiens) (UniProt Q03181); experiment: qHTS assay to identify small molecule agonists of the peroxisome proliferator-activated receptor delta (PPARd) signaling pathway (AID 743212; calls by dose curve)
Chain of Peroxisome proliferator-activated receptor delta (Homo sapiens) (Q03181 whole entry, looked up): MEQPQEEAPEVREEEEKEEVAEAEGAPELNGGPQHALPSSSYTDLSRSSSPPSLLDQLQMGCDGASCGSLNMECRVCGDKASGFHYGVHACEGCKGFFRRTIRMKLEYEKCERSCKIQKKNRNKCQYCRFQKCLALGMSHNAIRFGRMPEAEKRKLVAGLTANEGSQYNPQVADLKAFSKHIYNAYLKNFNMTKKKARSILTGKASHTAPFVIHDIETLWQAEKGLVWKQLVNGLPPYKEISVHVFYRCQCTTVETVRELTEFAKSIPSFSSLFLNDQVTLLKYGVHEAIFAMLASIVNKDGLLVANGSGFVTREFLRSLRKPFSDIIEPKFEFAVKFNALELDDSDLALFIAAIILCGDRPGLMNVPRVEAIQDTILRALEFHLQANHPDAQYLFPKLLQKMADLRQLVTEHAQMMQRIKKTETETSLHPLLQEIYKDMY
Summary of the method: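 HEK293H UAS-bla reporter cells, human PPARd system; compounds delivered in DMSO after 5 h plating, then at 37 C. Beta-lactamase FRET read, 2 h RT substrate step.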

[3] = qHTS assay to identify small molecule antagonists of the peroxisome proliferator-activated receptor delta (PPARd) signaling pathway - cell viability counter screen (AID 743213); also: nearly all actives have a fitted effect of over 50% in size
Summary of the method: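 CellTiter-Glo was added to PPARd-bla HEK293H wells following 17 h compound treatment in the presence of 300 nM L165041. Luminescence was recorded after 30 min at room temperature.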

[4] = molecular target: Peroxisome proliferator-activated receptor delta (Homo sapiens) (UniProt Q03181); experiment: qHTS assay to identify small molecule antagonists of the peroxisome proliferator-activated receptor delta (PPARd) signaling pathway (AID 743215; active = well fitted inhibition curve with a large enough effect in the signal ratio in the repeat runs, not every such curve was filed as active; the % refers to the signal ratio;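 also: cells stimulated with agonist L165041 at 300 nM final during compound exposure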; also: potency is read from the fitted curve at half-maximal effect)
Summary of the method: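 With L165041 present at 300 nM final, compounds were incubated 17 h at 37 C on PPARd UAS-bla HEK293H cells. A FRET-based beta-lactamase substrate was then applied for 2 h at room temperature and fluorescence intensity recorded.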

[5] = molecular target: Bile acid receptor (Homo sapiens) (UniProt Q96RI1); experiment: qHTS assay to identify small molecule antagonists of the farnesoid-X-receptor (FXR) signaling pathway (AID 743217; active = well fitted inhibition curve with a large enough effect in the signal ratio in the repeat runs, not every such curve was filed as active; the % refers to the signal ratio)
Chain of Bile acid receptor (Homo sapiens) (Q96RI1 whole entry, looked up): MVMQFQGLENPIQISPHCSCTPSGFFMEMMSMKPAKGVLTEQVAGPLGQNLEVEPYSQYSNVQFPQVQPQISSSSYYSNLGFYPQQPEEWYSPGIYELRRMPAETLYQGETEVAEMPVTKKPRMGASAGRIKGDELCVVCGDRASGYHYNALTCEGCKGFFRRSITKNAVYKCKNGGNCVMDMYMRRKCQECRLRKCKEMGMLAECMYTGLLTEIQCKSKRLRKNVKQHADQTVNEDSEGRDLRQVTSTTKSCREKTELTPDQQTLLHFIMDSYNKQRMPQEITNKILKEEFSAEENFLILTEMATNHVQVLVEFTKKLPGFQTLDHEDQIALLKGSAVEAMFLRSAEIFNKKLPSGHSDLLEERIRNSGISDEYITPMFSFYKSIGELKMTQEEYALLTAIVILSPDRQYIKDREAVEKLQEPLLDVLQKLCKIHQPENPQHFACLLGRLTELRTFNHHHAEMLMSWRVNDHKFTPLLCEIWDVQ
Summary of the method: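 In this cell-based antagonist screen, inhibition of CDCA-driven (50 uM final) UAS-beta-lactamase expression in HEK 293T cells was measured by FRET fluorescence following 16 h compound exposure at 37 °C.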

[6] = qHTS assay to identify small molecule agonists of the farnesoid-X-receptor (FXR) signaling pathway - cell viability counter screen (AID 743218); also: nearly all actives have a fitted effect of over 45% in size
Summary of the method: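 After 16 h at 37 C with test compounds, FXR-bla HEK 293T cells were given LiveBLAzer B/G substrate for 2 h at RT and then CellTiter-Glo; luminescence was taken after 30 min.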

[7] = molecular target: Bile acid receptor (Homo sapiens) (UniProt Q96RI1); experiment: qHTS assay to identify small molecule agonists of the farnesoid-X-receptor (FXR) signaling pathway (AID 743220; active = well fitted activation curve with a large enough effect in the signal ratio in the repeat runs, not every such curve was filed as active; the % refers to the signal ratio)
Summary of the method: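 Beta-lactamase reporter under UAS control in GeneBLAzer FXR HEK 293T cells (5000/well) measured with LiveBLAzer FRET substrate after 2 h at room temperature. Compound exposure lasted 16 h at 37C.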

[8] = qHTS assay to identify small molecule antagonists of the farnesoid-X-receptor (FXR) signaling pathway - cell viability counter screen (AID 743221; active = well fitted cell-killing curve with a large enough effect in the repeat runs, not every such curve was filed as active; also: nearly all actives have a fitted effect of over 50% in size)
Summary of the method: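 CellTiter-Glo, 30 min RT, luminescence; same wells as the LiveBLAzer FRET read. Cells: FXR-UAS-bla HEK 293T. Treatment: compound with chenodeoxycholic acid 50 uM final, 16 h at 37 C.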

[9] = molecular target: Vitamin D3 receptor (Homo sapiens) (UniProt P11473); experiment: qHTS assay to identify small molecule agonists of the vitamin D receptor (VDR) signaling pathway (AID 743222; calls by dose curve)
Chain of Vitamin D3 receptor (Homo sapiens) (P11473 whole entry, looked up): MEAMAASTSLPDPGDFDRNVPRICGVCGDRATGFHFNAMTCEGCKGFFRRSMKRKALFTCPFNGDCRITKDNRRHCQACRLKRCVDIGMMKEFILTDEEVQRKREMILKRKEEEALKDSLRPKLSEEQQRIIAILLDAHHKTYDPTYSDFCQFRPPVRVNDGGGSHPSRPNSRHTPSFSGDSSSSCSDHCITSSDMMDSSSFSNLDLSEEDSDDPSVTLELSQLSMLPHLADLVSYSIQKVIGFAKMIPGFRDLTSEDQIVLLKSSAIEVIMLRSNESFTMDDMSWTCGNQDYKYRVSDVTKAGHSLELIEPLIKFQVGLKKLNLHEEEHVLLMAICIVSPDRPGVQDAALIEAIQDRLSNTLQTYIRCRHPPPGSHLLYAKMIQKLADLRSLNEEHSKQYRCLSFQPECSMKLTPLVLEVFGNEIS
Summary of the method: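 VDR-bla cells were seeded, left 4 h, treated with compounds in DMSO for 16 h, incubated 2 h at RT with B/G FRET substrate, and read for fluorescence.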

[10] = molecular target: Vitamin D3 receptor (Homo sapiens) (UniProt P11473); experiment: qHTS assay to identify small molecule antagonists of the vitamin D receptor (VDR) signaling pathway (AID 743223; active = well fitted inhibition curve with a large enough effect in the signal ratio in the repeat runs, not every such curve was filed as active; the % refers to the signal ratio)
Summary of the method: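 After VDR-bla cells are plated and left 4 h at 37C, DMSO-dissolved compounds and 3 nM (final) calcitriol agonist are added. Incubation continues 16 h at 37C; FRET beta-lactamase substrate then develops 2 h at room temperature.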

[11] = qHTS assay to identify small molecule agonists of the vitamin D receptor (VDR) signaling pathway - cell viability counter screen (AID 743224); also: series mostly up to about 63 µM; nearly all actives have a fitted effect of over 50% in size
Summary of the method: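 Here cell health was gauged by luminescent ATP detection (CellTiter-Glo, 30 min RT) in VDR-bla cells that had been incubated with test compounds for 16 h at 37C and 5% CO2.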

[12] = qHTS assay to identify small molecule antagonists of the vitamin D receptor (VDR) signaling pathway - cell viability counter screen (AID 743225); also: nearly all actives have a fitted effect of over 50% in size
Summary of the method: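 Cytotoxicity toward the VDR-bla HEK 293T line was scored by ATP-based CellTiter-Glo luminescence, read in the wells already used for the beta-lactamase readout after 16 h compound treatment under 3 nM 1-alpha,25-dihydroxyvitamin D3 stimulation.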

[13] = qHTS assay to identify small molecule agonists of the NFkB signaling pathway (AID 1159509; active = well fitted curve in the direction sought with a large enough effect in the signal ratio in the repeat runs, not every such curve was filed as active; the % refers to the signal ratio; also: series mostly up to about 61 µM)
Summary of the method: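 After overnight attachment, reporter cells received test compounds, DMSO or positive controls and were incubated 5 hr at 37 C. FRET substrate was then added for 1.5 hr at room temperature before dual-emission fluorescence reading.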

[14] = qHTS assay to identify small molecule agonists of the endoplasmic reticulum stress response signaling pathway (AID 1159516; active = well fitted activation curve with a large enough effect in the signal ratio in the repeat runs, not every such curve was filed as active; the % refers to the signal ratio)
Summary of the method: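 Reporter HeLa cells (ESRE-beta-lactamase) underwent 5 hr compound incubation at 37 C and 5% CO2 in quantitative HTS format. Detection followed 2 hr of FRET substrate loading at room temperature.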

[15] = qHTS assay to identify small molecule agonists of the endoplasmic reticulum stress response signaling pathway - cell viability counter screen (AID 1159517; calls by dose curve)
Summary of the method: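 Cells, HeLa ESRE-bla; density, 1,500/well; dosing, 5 hr at 37 C, 5% CO2; readout, CellTiter-Glo luminescence after 30 min RT.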

[16] = qHTS assay to identify small molecule antagonists of the retinoid-related orphan receptor gamma (ROR-gamma) signaling pathway - cell viability counter screen (AID 1159520); also: nearly all actives have a fitted effect of over 50% in size
Summary of the method: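 Cytotoxicity was read from cellular ATP (CellTiter-Glo luminescence) after 16 hr at 37 C with 1 uM doxycycline induction. The inducer was added 2 hr after compound transfer to Tet-on ROR gamma CHO cells.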

[17] = molecular target: Nuclear receptor ROR-gamma (Homo sapiens) (UniProt P51449); experiment: qHTS assay to identify small molecule antagonists of the retinoid-related orphan receptor gamma (ROR-gamma) signaling pathway (AID 1159521)
Summary of the method: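 Readout: ONE-Glo luciferase luminescence, 30 min at room temperature. System: Tet-on RORγ CHO, RORE-LUC. Sequence: compound 2 h, doxycycline 1 uM final, 16 h at 37 C.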

[18] = qHTS assay to identify small molecule agonists of the AP-1 signaling pathway (AID 1159526; calls by dose curve)
[19] = qHTS assay to identify small molecule agonists of the AP-1 signaling pathway - cell viability counter screen (AID 1159525; calls by dose curve; also: nearly all actives have a fitted effect of over 55% in size)
Summary of the method: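 Luminescent ATP readout (Cell Titer Glo, 30 min RT), normalised to DMSO and tetra n-octyl ammonium bromide controls. Cells were ME-180 AP-1-bla in 0.5% dialyzed FBS Opti-MEM, with a 5 h, 37 °C compound exposure.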

Compound	outcome [1]	outcome [2]	outcome [3]	Potency [4]	outcome [5]	outcome [6]	outcome [7]	outcome [8]	outcome [9]	outcome [10]	outcome [11]	outcome [12]	outcome [13]	outcome [14]	outcome [15]	Potency [16]	Potency [17]	Potency [18]	Potency [19]
COC(=O)NC(=S)Nc1ccccc1NC(=S)NC(=O)OC	inactive	inactive	inactive	inactive	inactive	inactive	inactive	inactive	inactive	inactive	inactive	inactive	inactive	inactive	inactive	inactive	inactive	inactive	–
O=c1[nH]c2ccccc2c(=O)o1	inactive	inactive	inactive	inactive	inactive	inactive	inactive	inactive	–	inactive	inactive	inactive	inactive	inactive	inactive	inactive	inactive	inactive	inactive
CCCCCCCCCl	inactive	inactive	inactive	inactive	inactive	–	inactive	inactive	inactive	inactive	inactive	inactive	inactive	inactive	inactive	inactive	–	inactive	inactive
c1ccc2c(c1)Oc1ccccc1O2	inactive	–	inactive	–	inactive	inactive	inactive	inactive	inactive	–	inactive	inactive	inactive	inactive	inactive	inactive	inactive	inactive	inactive
Oc1ccccc1Cl	inactive	inactive	inactive	inactive	–	inactive	–	inactive	–	inactive	–	inactive	inactive	inactive	inactive	inactive	–	inactive	–
CC(C)(C)C(O)(CCc1ccc(Cl)cc1)Cn1cncn1 (stereo not drawn)	inactive	inactive	inactive	inactive	–	inactive	–	inactive	inactive	inactive	inactive	inactive	inactive	inactive	inactive	inactive	inactive	inactive	–
CCCCN(CC)C(=O)SCCC	inactive	inactive	inactive	inactive	inactive	–	inactive	inactive	–	inactive	inactive	inactive	inactive	inactive	inactive	inactive	inactive	inactive	–
CC(C)(Cl)Cl	inactive	inactive	inactive	inactive	–	inactive	–	inactive	inactive	inactive	–	inactive	inactive	inactive	inactive	inactive	–	inactive	–
CCC(C)(CC)c1cc(NC(=O)c2c(OC)cccc2OC)on1	inactive	inactive	inactive	55.1 µM (active) and inactive	–	–	–	inactive	inactive	inactive	–	inactive	inactive	inactive	inactive	inactive	–	inactive	inactive
CC(C)OC(=O)Nc1ccccc1	inactive	–	inactive	–	–	inactive	–	inactive	–	inactive	inactive	inactive	inactive	inactive	inactive	inactive	inactive	inactive	inactive
CC(Oc1ccc(Cl)cc1Cl)C(=O)O (stereo not drawn)	inactive	–	inactive	–	inactive	–	inactive	inactive	inactive	inactive	–	inactive	inactive	inactive	inactive	inactive	inactive	inactive	inactive
NCCc1ccc(O)cc1	inactive	inactive	inactive	inactive	–	–	–	inactive	–	–	inactive	inactive	inactive	inactive	inactive	inactive	inactive	inactive	inactive
C=C(C)CCl	inactive	inactive	inactive	inactive	inactive	inactive	inactive	inactive	–	inactive	–	inactive	inactive	inactive	inactive	inactive	inactive	inactive	–
CCc1cccc(C)c1N(C(=O)CCl)C(C)COC (stereo not drawn)	inactive	–	inactive	–	–	inactive	–	inactive	inactive	inactive	inactive	inactive	inactive	inactive	inactive	inactive	–	inactive	inactive
CN(C)N=O	inactive	–	inactive	–	inactive	inactive	inactive	inactive	–	inactive	inactive	inactive	inactive	inactive	inactive	inactive	inactive	inactive	inactive
NCC(O)c1ccc(O)cc1 (stereo not drawn)	inactive	–	inactive	–	–	inactive	–	inactive	–	inactive	–	inactive	inactive	inactive	inactive	inactive	inactive	inactive	inactive
COC(=O)NS(=O)(=O)c1ccc(N)cc1	inactive	inactive	inactive	inactive	–	–	–	inactive	–	inactive	inactive	inactive	inactive	inactive	inactive	inactive	inactive	inactive	inactive
COC(=O)c1ccccc1C(=O)OC	inactive	–	inactive	–	inactive	–	inactive	inactive	–	inactive	inactive	inactive	inactive	inactive	inactive	inactive	inactive	inactive	–

Reference: PubChem BioAssay (Tox21)
